Laboratory results reported in PubChem BioAssay (NCI).
About 79,000 compounds went through this panel and 15% of them were active in at least one assay; those are over-represented in the sample as a whole. Unmarked numbers belong to inactive results. Active and inactive are the calls of the source. Rule as the data show it: active = growth inhibition above about 70%; inactive = the rest.

Experiments:
[1] = NCI Yeast Anticancer Drug Screen. Data for the rad52 strain (AID 147);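 also: 0% = growth of vehicle-treated control cultures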; settings: S. cerevisiae rad52 mutant growth inhibition, stronger effect = higher value
Procedure, shortened: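 The repair-mutant yeast strain was incubated with compounds, then growth was read and inhibition derived relative to vehicle.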

[2] = NCI Yeast Anticancer Drug Screen. Data for the wt1 strain (AID 149);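 also: 0% = growth of vehicle-treated wt1 cultures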; settings: S. cerevisiae wt1 strain (SPY 50644) growth inhibition, stronger effect = higher value
Procedure, shortened: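 Growth inhibition read against vehicle controls after compound exposure of the wt1 yeast strain.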

[3] = NCI Yeast Anticancer Drug Screen. Data for the rad50EPP+ strain (AID 151);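 also: 0% = growth of vehicle-treated control cultures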; settings: S. cerevisiae rad50 mutant strain, stronger effect = higher value
Procedure, shortened: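 Vehicle-normalised growth inhibition; rad50EPP+ yeast strain, altered in DNA damage repair, compound-treated.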

[4] = NCI Yeast Anticancer Drug Screen. Data for the mgt1 strain (AID 153); settings: S. cerevisiae mgt1 mutant growth inhibition, stronger effect = higher value
Procedure, shortened: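 Vehicle-normalized growth inhibition is determined in mgt1 yeast, a strain selected for a defined alteration in DNA repair or cell cycle control.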

[5] = NCI Yeast Anticancer Drug Screen. Data for the rad50 strain (AID 155);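 also: 0% = growth of vehicle-only cultures of the same strain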; settings: S. cerevisiae rad50 strain growth inhibition, stronger effect = higher value
Procedure, shortened: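 Readout: growth inhibition relative to vehicle-treated cultures. Compound exposure was carried out in a genetically defined yeast strain deficient in DNA damage repair.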

[6] = NCI Yeast Anticancer Drug Screen. Data for the mec2-1 strain (AID 157); settings: S. cerevisiae mec2-1 strain, stronger effect = higher value
Procedure, shortened: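 Mutant yeast (mec2-1) grown with compound; growth inhibition relative to vehicle control reported.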

[7] = NCI Yeast Anticancer Drug Screen. Data for the sgs1 mgt1 strain (AID 161);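 also: 0% = growth of cultures given vehicle only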; settings: S. cerevisiae sgs1 mgt1 strain, stronger effect = higher value
Procedure, shortened: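 Compounds are added to genetically altered yeast, and growth is compared with cultures given vehicle alone to give percent inhibition.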

[8] = NCI Yeast Anticancer Drug Screen. Data for the CLN2oe strain (AID 163);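 also: 0% = growth of vehicle-only control cultures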; settings: S. cerevisiae CLN2oe strain, stronger effect = higher value
Procedure, shortened: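 Compounds are applied to yeast harbouring a defined cell-cycle control change; reduced growth compared with vehicle-treated controls gives the value.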

[9] = NCI Yeast Anticancer Drug Screen. Data for the cln2 rad14 strain (AID 165);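 also: 0% = growth equal to vehicle treated cultures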; settings: S. cerevisiae cln2 rad14 strain, stronger effect = higher value
Procedure, shortened: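 Readout is yeast growth inhibition versus vehicle-treated controls, using a strain with cln2 and rad14 alterations exposed to compound.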

[10] = NCI Yeast Anticancer Drug Screen. Data for the bub3 strain (AID 167); settings: S. cerevisiae bub3 mutant strain, stronger effect = higher value
Procedure, shortened: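 Readout: yeast growth inhibition, expressed relative to vehicle-only wells. The test organism is a mutant strain from a panel with lesions in DNA repair or checkpoint genes.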

[11] = NCI Yeast Anticancer Drug Screen. Data for the wt2 strain (AID 169);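 also: 0% = growth of vehicle-treated yeast cultures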; settings: S. cerevisiae wt2 strain growth inhibition, stronger effect = higher value
Procedure, shortened: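 Against vehicle-treated controls, the growth of yeast exposed to each compound was compared, and the inhibition was recorded.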

[12] = NCI Yeast Anticancer Drug Screen. Data for the mlh1 strain (AID 171);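 also: 0% = growth of vehicle-treated control cultures of the same strain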; settings: S. cerevisiae mlh1 strain growth inhibition, stronger effect = higher value
Procedure, shortened: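 Measured: yeast growth. Reference: vehicle-treated controls. Organism: strain with a defined alteration affecting DNA damage repair or cell cycle control, treated with compound.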

[13] = NCI Yeast Anticancer Drug Screen. Data for the sgs1 strain (AID 173);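 also: 0% = growth of vehicle-only control cultures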; settings: S. cerevisiae sgs1 mutant, stronger effect = higher value
Procedure, shortened: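 Each compound was added to cultures of the altered yeast strain. Growth was recorded, and inhibition was derived by comparison with vehicle controls.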

[14] = NCI Yeast Anticancer Drug Screen. Data for the mlh1 rad18 strain (AID 175); settings: S. cerevisiae mlh1 rad18 strain growth inhibition, stronger effect = higher value
Procedure, shortened: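 Genetically defined yeast (DNA repair-deficient) exposed to compounds; growth inhibition determined relative to vehicle.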

[15] = NCI Yeast Anticancer Drug Screen. Data for the rad18 strain (AID 177); settings: S. cerevisiae rad18 mutant growth inhibition, stronger effect = higher value
Procedure, shortened: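 Vehicle-treated cultures served as the baseline for scoring compound-induced growth inhibition in DNA-repair-mutant yeast.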

[16] = at 5.0 µM (retest, dose inferred, filed as 0.5)
[17] = at 50.0 µM (retest, dose inferred, filed as 5.0)

In the case of `Clc1cc(-c2ccccc2)nc2ccccc12`, the growth inhibition ([1]; at 1.2 µM) is reported as 6%, the growth inhibition ([1]; at 3.7 µM) is reported as -1% and the growth inhibition ([1]; at 11.0 µM) is reported as 0%. For the same molecule, the growth inhibition ([1]; at 33.0 µM) was 34%, the growth inhibition ([1]; at 100.0 µM) was 75% (active) and the growth inhibition ([2]; at 1.2 µM) was -10%. The growth inhibition ([2]; at 3.7 µM) was -15%, the growth inhibition ([2]; at 11.0 µM) was -17% and the growth inhibition ([2]; at 33.0 µM) was 24%. For the same molecule, the growth inhibition ([2]; at 100.0 µM) was 71% (active), the growth inhibition ([3]; at 1.2 µM) was 7% and the growth inhibition ([3]; at 3.7 µM) was 27%. For the same molecule, the growth inhibition ([3]; at 11.0 µM) was 56%, the growth inhibition ([3]; at 33.0 µM) was 77% (active) and the growth inhibition ([3]; at 100.0 µM) was 90% (active). For the same molecule, the growth inhibition ([4]; at 1.2 µM) was 13%, the growth inhibition ([4]; at 3.7 µM) was 32% and the growth inhibition ([4]; at 11.0 µM) was 36%. For the same molecule, the growth inhibition ([4]; at 33.0 µM) was 80% (active), the growth inhibition ([4]; at 100.0 µM) was 97% (active) and the growth inhibition ([5]; at 1.2 µM) was 6%. For the same molecule, the growth inhibition ([5]; at 3.7 µM) was 10%, the growth inhibition [5, 16] was 68% and the growth inhibition ([5]; at 11.0 µM) was 2%. The growth inhibition ([5]; at 33.0 µM) was 36%, the growth inhibition [5, 17] was 90% (active) and the growth inhibition ([5]; at 50.0 µM) was 75.3% (active). For the same molecule, the growth inhibition ([5]; at 100.0 µM) was 81% (active), the growth inhibition ([6]; at 1.2 µM) was -18% and the growth inhibition ([6]; at 3.7 µM) was -8%. For the same molecule, the growth inhibition [6, 16] was 77% (active), the growth inhibition ([6]; at 11.0 µM) was -14% and the growth inhibition ([6]; at 33.0 µM) was 33%. The growth inhibition [6, 17] was 92% (active), the growth inhibition ([6]; at 50.0 µM) was 44.4% and the growth inhibition ([6]; at 100.0 µM) was 86% (active). For the same molecule, the growth inhibition [7, 16] was -23%, the growth inhibition [7, 17] was 88% (active) and the growth inhibition ([8]; at 1.2 µM) was 5%. It also gave a growth inhibition ([8]; at 3.7 µM) of 3%, a growth inhibition ([8]; at 11.0 µM) of -8% and a growth inhibition ([8]; at 33.0 µM) of 28%. For the same molecule, the growth inhibition ([8]; at 100.0 µM) was 54%, the growth inhibition [9, 16] was 40% and the growth inhibition [9, 17] was 82% (active). The growth inhibition ([10]; at 1.2 µM) was 11%, the growth inhibition ([10]; at 3.7 µM) was 23% and the growth inhibition [10, 16] was 27%. For the same molecule, the growth inhibition ([10]; at 11.0 µM) was 34%, the growth inhibition ([10]; at 33.0 µM) was 60% and the growth inhibition [10, 17] was 93% (active). For the same molecule, the growth inhibition ([10]; at 100.0 µM) was 93% (active), the growth inhibition ([11]; at 1.2 µM) was -11% and the growth inhibition ([11]; at 3.7 µM) was -3%. For the same molecule, the growth inhibition ([11]; at 11.0 µM) was 0%, the growth inhibition ([11]; at 33.0 µM) was 47% and the growth inhibition ([11]; at 100.0 µM) was 86% (active). For the same molecule, the growth inhibition ([12]; at 1.2 µM) was 20%, the growth inhibition ([12]; at 3.7 µM) was 27% and the growth inhibition ([12]; at 11.0 µM) was 24%. The growth inhibition ([12]; at 33.0 µM) was 61%, the growth inhibition ([12]; at 100.0 µM) was 95% (active) and the growth inhibition ([13]; at 1.2 µM) was -9%. For the same molecule, the growth inhibition ([13]; at 3.7 µM) was -12%, the growth inhibition ([13]; at 11.0 µM) was -9% and the growth inhibition ([13]; at 33.0 µM) was 42%. The growth inhibition ([13]; at 100.0 µM) was 82% (active), the growth inhibition [14, 16] was 47% and the growth inhibition [14, 17] was 87% (active). It also gave a growth inhibition ([14]; at 50.0 µM) of 31.4%, a growth inhibition ([15]; at 1.2 µM) of 16% and a growth inhibition ([15]; at 3.7 µM) of 9%. For the same molecule, the growth inhibition ([15]; at 11.0 µM) was 25%, the growth inhibition ([15]; at 33.0 µM) was 59% and the growth inhibition ([15]; at 100.0 µM) was 91% (active).

For `CN(CC(=O)O)c1ccc(/C=C/c2ccnc3ccccc23)cc1`, the growth inhibition ([1]; at 1.2 µM) was -3%, the growth inhibition ([1]; at 3.7 µM) was -5% and the growth inhibition ([1]; at 11.0 µM) was -2%. The growth inhibition ([1]; at 33.0 µM) was 13%, the growth inhibition ([1]; at 100.0 µM) was 41% and the growth inhibition ([2]; at 1.2 µM) was -2%. The growth inhibition ([2]; at 3.7 µM) was -3%, the growth inhibition ([2]; at 11.0 µM) was -4% and the growth inhibition ([2]; at 33.0 µM) was -8%. The growth inhibition ([2]; at 100.0 µM) was -6%, the growth inhibition ([3]; at 1.2 µM) was -9% and the growth inhibition ([3]; at 3.7 µM) was 3%. The growth inhibition ([3]; at 11.0 µM) was 8%, the growth inhibition ([3]; at 33.0 µM) was 35% and the growth inhibition ([3]; at 100.0 µM) was 83% (active). It also gave a growth inhibition ([4]; at 1.2 µM) of 0%, a growth inhibition ([4]; at 3.7 µM) of 0% and a growth inhibition ([4]; at 11.0 µM) of -2%. For the same molecule, the growth inhibition ([4]; at 33.0 µM) was -2%, the growth inhibition ([4]; at 100.0 µM) was 39% and the growth inhibition ([5]; at 1.2 µM) was -1%. The growth inhibition ([5]; at 3.7 µM) was -1%, the growth inhibition [5, 16] was 23% and the growth inhibition ([5]; at 11.0 µM) was 2%. It also gave a growth inhibition ([5]; at 33.0 µM) of 11%, a growth inhibition [5, 17] of 24% and a growth inhibition ([5]; at 50.0 µM) of 14.7%. The growth inhibition ([5]; at 100.0 µM) was 31%, the growth inhibition ([6]; at 1.2 µM) was -5% and the growth inhibition ([6]; at 3.7 µM) was -4%. It also gave a growth inhibition [6, 16] of 6%, a growth inhibition ([6]; at 11.0 µM) of -5% and a growth inhibition ([6]; at 33.0 µM) of -3%. The growth inhibition [6, 17] was 12%, the growth inhibition ([6]; at 50.0 µM) was 33.5% and the growth inhibition ([6]; at 100.0 µM) was 16%. For the same molecule, the growth inhibition [7, 16] was 5%, the growth inhibition [7, 17] was 80% (active) and the growth inhibition ([7]; at 50.0 µM) was 59.2%. For the same molecule, the growth inhibition ([8]; at 1.2 µM) was -3%, the growth inhibition ([8]; at 3.7 µM) was -4% and the growth inhibition ([8]; at 11.0 µM) was -9%. It also gave a growth inhibition ([8]; at 33.0 µM) of -15%, a growth inhibition ([8]; at 100.0 µM) of -12% and a growth inhibition [9, 16] of -2%. The growth inhibition [9, 17] was 22%, the growth inhibition ([9]; at 50.0 µM) was -46.4% and the growth inhibition ([10]; at 1.2 µM) was -3%. It also gave a growth inhibition ([10]; at 3.7 µM) of -4%, a growth inhibition [10, 16] of 6% and a growth inhibition ([10]; at 11.0 µM) of -5%. The growth inhibition ([10]; at 33.0 µM) was -8%, the growth inhibition [10, 17] was 20% and the growth inhibition ([10]; at 50.0 µM) was 51.9%. The growth inhibition ([10]; at 100.0 µM) was 12%, the growth inhibition ([11]; at 1.2 µM) was -4% and the growth inhibition ([11]; at 3.7 µM) was -4%. For the same molecule, the growth inhibition ([11]; at 11.0 µM) was -5%, the growth inhibition ([11]; at 33.0 µM) was -3% and the growth inhibition ([11]; at 100.0 µM) was 37%. The growth inhibition ([12]; at 1.2 µM) was -1%, the growth inhibition ([12]; at 3.7 µM) was 2% and the growth inhibition ([12]; at 11.0 µM) was 3%. The growth inhibition ([12]; at 33.0 µM) was 7%, the growth inhibition ([12]; at 100.0 µM) was 41% and the growth inhibition ([13]; at 1.2 µM) was -2%. It also gave a growth inhibition ([13]; at 3.7 µM) of 0%, a growth inhibition ([13]; at 11.0 µM) of 4% and a growth inhibition ([13]; at 33.0 µM) of 22%. The growth inhibition ([13]; at 100.0 µM) was 65%, the growth inhibition [14, 16] was 30% and the growth inhibition [14, 17] was 88% (active). The growth inhibition ([14]; at 50.0 µM) was 50.4%, the growth inhibition ([15]; at 1.2 µM) was 1% and the growth inhibition ([15]; at 3.7 µM) was 5%. For the same molecule, the growth inhibition ([15]; at 11.0 µM) was 10%, the growth inhibition ([15]; at 33.0 µM) was 78% (active) and the growth inhibition ([15]; at 100.0 µM) was 91% (active).
